Screening data: PubChem BioAssay, National Center for Advancing Translational Sciences (NCATS)
Rows were chosen to be rich in hits. Some 8% of all compounds tested hit in one or more screens of this group.
HT1080NT lethal: qHTS for induction of synthetic lethality in tumor cells producing 2HG: qHTS for the HT-1080-NT fibrosarcoma cell line; HT-1080-NT fibrosarcoma viability, CellTiter-Glo ATP luminescence, 48 h; Potency, µM (series often up to 46.1 µM), usual class: cytotoxic; hit rate 1.6% among 360,000; AID 686970, 2013;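 note: NT is the 2HG producing partner of a matched IDH1 knockdown line; nearly all actives have a fitted effect of over 55% in size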
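HT-1080-NT; 750 cells/well; 5% FBS RPMI; 48 h compound, 37 degrees C; CellTiter-Glo luminescence; curve fitting and curve-class assignment.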
KB-V1 cytotox: qHTS assay for MDR1-selective chemotherapeutics: Primary screen using the drug-selected MDR subline cells KB-V1. hit rate 3.4% among 400,000. Potency, µM (highest dose often 46.1 µM), most hits filed as cytotoxic. KB-V1 MDR cells viability, CellTiter-Glo, 72 h; note: nearly all actives have a fitted effect of over 60% in size
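Following 72 h at 37 degrees C with compound, KB-V1 cell viability was read by CellTiter-Glo luminescence, medium being phenol-red-free DMEM plus 10% FBS; concentration-response parameters came from normalized, curve-fitted qHTS data.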
MCF10A rerep: A quantitative high throughput screen for small molecules that induce DNA re-replication in MCF 10a normal breast cells. MCF 10A DNA re-replication, Hoechst nuclear intensity, 48 h. Potency, µM (top dose mostly 46.1 µM), most hits filed as activators. hit rate 2.9% among 350,000; note: nearly all actives have a fitted effect of over 50% in size
KB-3-1 cytotox: qHTS assay for MDR1-selective chemotherapeutics: Primary screen using the parental adenocarcinoma cell KB-3-1. KB-3-1 viability, CellTiter-Glo ATP luminescence, 72 h. Potency, µM (top dose mostly 46.1 µM), actives largely listed as cytotoxic. hit rate 1.4% among 400,000; note: nearly all actives have a fitted effect of over 60% in size
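KB-3-1 cells, DMEM (no phenol red) + 10% FBS; compound by pin transfer, 72 h, 37 °C. Readout: CellTiter-Glo luminescence after 10 min. Data normalized, curve-fitted.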
SW480 rerep: A quantitative high throughput screen for small molecules that induce DNA re-replication in SW480 colon adenocarcinoma cells; SW480 DNA re-replication, Hoechst DNA content imaging, 48 h; Potency, µM (doses to about 46.1 µM), most hits filed as activators; hit rate 1.8% among 340,000; AID 624297, 2012; note: nearly all actives have a fitted effect of over 55% in size
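Hoechst fluorescence of nuclei (405 nm excitation, 500-530 nm emission) measured by plate-scanning imager after 48 hr compound exposure at 37 C; re-replication scored as increased number of nuclei with elevated intensity.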
HT1080 IDH1KD tx: qHTS for induction of synthetic lethality in tumor cells producing 2HG: qHTS for the HT-1080-IDH1KD cell line | HT-1080 IDH1 knockdown viability, ATP luminescence, 48 h | Potency, µM (doses to about 46.1 µM), usual class: cytotoxic | hit rate 2% among 360,000
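% activity derives from luminescence (CellTiter-Glo), normalised to DMSO and no-cell wells. HT-1080-IDH1KD cells, 750/well, had 48 h compound exposure at 37 °C.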
Of the large screens only hits and unclear results are named; the others gave an inactive call. Calls come from the whole dose curve; as a rule, active = well fitted curve in the direction sought with a large enough effect; inconclusive = small, poorly fitted or top-dose-only effect, or another doubt; inactive = no such curve, though single readings can be large; an effect the other way counts as inactive or inconclusive.

O=C(NCC1OCCc2ccccc21)c1ccc(NC(=O)c2cccc(Br)c2)cc1 (centres undefined)	KB-V1 cytotox 2.6µM, MCF10A rerep inconclusive
Cc1nn(-c2ccccc2)c(C)c1/C=N/NC(=O)c1cc(-c2cccs2)[nH]n1	HT1080NT lethal inconclusive, KB-V1 cytotox inconclusive, KB-3-1 cytotox 0.52µM, SW480 rerep 0.65µM, HT1080 IDH1KD tx inconclusive
COCCNC(=O)CSc1nc2ccccc2c2nc(C)nn12	none
Cc1nc2c3ccccc3nc(SCC(=O)c3ccc(Cl)cc3)n2n1	KB-V1 cytotox 10µM, MCF10A rerep inconclusive
CCCc1[nH]nc2c1C(c1ccsc1)C(C#N)=C(N)O2 (centres undefined)	HT1080NT lethal inconclusive, HT1080 IDH1KD tx 21µM
O=C(O)Cn1cnc2c(=S)nc[nH]c21	none
O=C(/C=C/c1ccc(OC(F)(F)F)cc1)Nc1cccc([S+](=O)([O-])Nc2ccccc2F)c1	none (no result: HT1080NT lethal, MCF10A rerep, SW480 rerep, HT1080 IDH1KD tx)
Cc1ccc(C(=O)NC(=S)N2CCN(c3ccc([N+](=O)[O-])cc3)CC2)cc1	KB-V1 cytotox 23µM
O=C(Nc1ccccc1N1CCOCC1)C1CCN(S(=O)(=O)c2ccc(F)cc2)CC1	KB-V1 cytotox inconclusive
CCc1nnc(NC(=O)c2cc(=O)c3cc(C)ccc3o2)s1	KB-3-1 cytotox inconclusive (no result: HT1080NT lethal, MCF10A rerep, SW480 rerep, HT1080 IDH1KD tx)
Cc1cc(C(=O)CSc2nnc(-c3cccc(F)c3)n2N)c(C)n1Cc1ccc2c(c1)OCO2	KB-V1 cytotox 2.6µM, KB-3-1 cytotox inconclusive
COC(=O)c1ccccc1NC(=O)Cn1c(=O)n(CCCC(=O)NCc2ccccc2OC)c(=O)c2ccccc21	none (no result: HT1080NT lethal, MCF10A rerep, SW480 rerep, HT1080 IDH1KD tx)
O=C(Nc1ccc(N2CCN(C(=O)c3cccs3)CC2)c(Cl)c1)c1ccco1	KB-V1 cytotox 3.66µM, MCF10A rerep inconclusive, KB-3-1 cytotox inconclusive, HT1080 IDH1KD tx inconclusive
CN1CCN(NC(=O)c2cccc(S(=O)(=O)N3CCCCCC3)c2)CC1	none
Cn1cc(C(=O)c2ccc(Cl)cc2Cl)cc1C(=O)N/N=C(\N)COc1ccc(Cl)cc1Cl	HT1080NT lethal inconclusive, KB-V1 cytotox inconclusive, MCF10A rerep inconclusive, KB-3-1 cytotox 18µM, SW480 rerep 9.2µM, HT1080 IDH1KD tx inconclusive
CN1CCN(c2ccc(Cl)cc2NC(=O)/C=C/c2cccc(F)c2)CC1	HT1080NT lethal 12µM, KB-3-1 cytotox inconclusive, SW480 rerep inconclusive, HT1080 IDH1KD tx 21µM
O=C(NCCCO)c1cc2ccccc2[nH]1	none
N#CC1=C(N)Oc2cc(O)ccc2C1c1cccs1 (centres undefined)	none
COC(=O)c1c(-c2cccc3ccccc23)csc1NC(=O)Cc1ccc(OC)c(OC)c1	MCF10A rerep inconclusive, KB-3-1 cytotox inconclusive, SW480 rerep inconclusive, HT1080 IDH1KD tx inconclusive
CSc1nc(Cl)c(Cc2ccc(OC(C)C)cc2)c(N2CCOCC2)n1	KB-V1 cytotox inconclusive, KB-3-1 cytotox 9.2µM, HT1080 IDH1KD tx inconclusive
Cc1onc(-c2ccccc2Cl)c1C(=O)N(Cc1nc(-c2ccccc2)no1)C1CCCCC1	KB-V1 cytotox 18µM, MCF10A rerep inconclusive, KB-3-1 cytotox inconclusive, SW480 rerep inconclusive, HT1080 IDH1KD tx inconclusive
O=C(CN1CCN(CC(=O)Nc2ccc3c(c2)OC2(CCCCC2)O3)CC1)Nc1cccc(F)c1	KB-V1 cytotox 5.8µM, MCF10A rerep inconclusive
COc1ccccc1NC(=O)Cn1nnc(-c2ccccc2NC(=O)c2ccco2)n1	KB-V1 cytotox inconclusive, MCF10A rerep inconclusive
Oc1c(C(c2ccccc2Cl)N2CCC(O)CC2)sc2nc(-c3ccco3)nn12 (centres undefined)	none (no result: HT1080NT lethal, MCF10A rerep, SW480 rerep, HT1080 IDH1KD tx)
O=C(O)c1ccc(/C=C/C(=O)c2ccc3c(c2)OCCCO3)cc1	HT1080NT lethal inconclusive, KB-V1 cytotox inconclusive, MCF10A rerep inconclusive, KB-3-1 cytotox inconclusive, SW480 rerep 20.6µM, HT1080 IDH1KD tx inconclusive
CCCCn1c2ccc(C)cc2c2nnc(SCCN3CCCCC3)nc21	KB-3-1 cytotox 18µM, SW480 rerep inconclusive
O=C(/C(=C/O)N=Nc1ccccc1)c1ccncc1	HT1080NT lethal inconclusive, MCF10A rerep inconclusive
O=C(Nc1cccc(Cl)c1)c1cc(S(=O)(=O)NCCc2ccc(Cl)cc2)ccc1F	HT1080NT lethal inconclusive, KB-V1 cytotox inconclusive, HT1080 IDH1KD tx 29µM
N#CC1=C(N)Oc2c(O)cc3ccccc3c2C1c1ccsc1 (centres undefined)	HT1080NT lethal 21µM, KB-V1 cytotox inconclusive, MCF10A rerep inconclusive, KB-3-1 cytotox inconclusive, SW480 rerep inconclusive, HT1080 IDH1KD tx 15µM
CCOc1cc(/C=N/NC(=O)c2cc(C)n(-c3ccc(F)cc3)c2C)ccc1O	KB-3-1 cytotox inconclusive
NNC(=O)c1cc2ccccc2[nH]1	HT1080NT lethal inconclusive, MCF10A rerep 12µM, KB-3-1 cytotox inconclusive, SW480 rerep 18µM, HT1080 IDH1KD tx 2.1µM
O=C(COc1ccc(Br)cc1)Nc1ccc(C(=O)OC2CCCCC2)cc1	none (no result: HT1080NT lethal, MCF10A rerep, SW480 rerep, HT1080 IDH1KD tx)
O=C1C=CC(=O)C(CNc2ccc(C(=O)OCc3ccccc3)cc2)=C1	HT1080NT lethal 16µM, KB-V1 cytotox 21µM, MCF10A rerep inconclusive, KB-3-1 cytotox 21µM, SW480 rerep inconclusive, HT1080 IDH1KD tx 10µM
Cc1ccc2c(c1)c1nc3ccccc3nc1n2CCN1CCOCC1	KB-V1 cytotox 21µM, MCF10A rerep inconclusive, SW480 rerep inconclusive
CN(CCCN1c2ccccc2CCc2ccccc21)CC(=O)c1ccc(Cl)cc1	MCF10A rerep 33.5µM, SW480 rerep inconclusive (no result: HT1080NT lethal, KB-V1 cytotox, KB-3-1 cytotox, HT1080 IDH1KD tx)
COc1ccc(S(=O)(=O)N(C)C[C@H]2Oc3ccc(NS(=O)(=O)c4ccccc4)cc3C(=O)N([C@H](C)CO)C[C@@H]2C)cc1	none
CCOc1ccc(NC(=O)CC2C(=O)N(c3ccc(F)cc3)C(=O)N2CCc2sccc2C)cc1 (centres undefined)	KB-V1 cytotox inconclusive (no result: HT1080NT lethal, MCF10A rerep, SW480 rerep, HT1080 IDH1KD tx)
CCOC(=O)C1(CC)CC(CSc2nc3ccccc3[nH]2)OC1=O (centres undefined)	none
CC(C)=CCc1c(O)ccc(C(=O)Cc2ccccc2)c1O	HT1080NT lethal inconclusive, MCF10A rerep 21µM, HT1080 IDH1KD tx inconclusive
